This note sets out measurements from the supplement of paper PMC13380429.

The subject of assay [1] is Vero E6 infected with SARS-CoV-2. Nature of the assay: morphology score (similarity to uninfected cells); higher = more like uninfected cells. The note with it: 24 h.
The test system is the same in assay [2]. Kind of assay: SARS-CoV-2 infection rate relative to infected DMSO; higher = more infection, active = 60 or less. The note with it: 24 h.

Where a name gives a salt, the structure may show the parent alone.

In turn, `O=C(/C=C/c1ccc(O)c(O)c1)c1ccc(O)cc1O` [butein] (10 µM) gave a morphology score in assay [1] of 0.256. For the same molecule, the SARS-CoV-2 infection rate in assay [2] is 106% (inactive).
For `CC[C@H](CO)Nc1nc(Nc2cccc(-c3ccccn3)c2)c2ncn(C(C)C)c2n1` (10 µM) the same measures were -0.214 and 116% (inactive).
For `Oc1ccc([C@H]2COc3cc(O)ccc3C2)cc1` [equol] (10 µM) the same measures were -0.116 and 114% (inactive).
For `C[C@@H](NCCCc1cccc(C(F)(F)F)c1)c1cccc2ccccc12` [cinacalcet] (10 µM) the same measures were 0.845 and 20% (active).
`Cc1[nH]nc(C(F)(F)F)c1Cc1sc2c(c1C(=O)N1C[C@](C)(O)CO1)c(=O)n(C)c(=O)n2C(C)C` (10 µM) showed a morphology score in assay [1] of 0.0405. Further, the SARS-CoV-2 infection rate in assay [2] was 101% (inactive).
For `Cc1cc(N2CCCCC2)nc2ccccc12` (10 µM) the same measures were 0.282 and 93% (inactive).
For `Nc1ccn([C@H]2CO[C@@H](CO)S2)c(=O)n1` [apricitabine] (10 µM), in that order: 0.071 and 108% (inactive).
For `Cc1nn(C)c2nc(NNC(=O)Nc3cc(Cl)nc(Cl)c3)cc(C(C)C)c12` (10 µM), in that order: 0.0785 and 108% (inactive).
Molecule `COc1ccc(Cl)cc1NC(=O)Nc1cc(C)nc2ccccc12` (10 µM) returned a morphology score in assay [1] of 0.148. Besides, the SARS-CoV-2 infection rate in assay [2] was 96.5% (inactive).
For `CN(C)CCN1C(=O)c2cccc3cc(NC(N)=O)cc(c23)C1=O` [unbs-5162] (10 µM) the same measures were 0.115 and 102% (inactive).
For `O=C(O)COC(=O)Cc1ccccc1Nc1c(Cl)cccc1Cl` [aceclofenac] (10 µM) the same measures were -0.0479 and 110% (inactive).
For `CCNC(=O)CCC/C=C\C[C@@H]1[C@@H](/C=C/[C@@H](O)CCc2ccccc2)[C@H](O)C[C@@H]1O` [bimatoprost] (10 µM) the same measures were 0.0397 and 103% (inactive).
As for `Cc1cc(-c2cc(O)ccc2Cl)cc2nnc(Nc3ccc(OCCN4CCCC4)cc3)nc12` (0.833333 µM), the morphology score in assay [1] is -0.04. Moreover, in assay [2], the SARS-CoV-2 infection rate is 103% (inactive).
For `CC(C)(C(=O)O)c1ccc(C(=O)CCCN2CCC(OC(c3ccccc3)c3ccccc3)CC2)cc1` [carebastine] (10 µM), in that order: 0.0702 and 103% (inactive).
In the case of `O=c1[nH]c(=O)n([C@H]2C[C@H](O)[C@@H](CO)O2)cc1Br` [broxuridine] (0.833333 µM), the morphology score in assay [1] amounted to 0.0347. For the same molecule, in assay [2], the SARS-CoV-2 infection rate is 108% (inactive).
For `NC(N)=Nc1nc(CSCC/C(N)=N/S(N)(=O)=O)cs1` [Famotidine] (10 µM), in that order: -0.0119 and 106% (inactive).
For `CC(O)(P(=O)(O)O)P(=O)(O)O` [etidronic-acid] (10 µM) the same measures were 0.115 and 103% (inactive).
Take `CCC(=O)O[C@]1(C(=O)CCl)[C@@H](C)C[C@H]2[C@@H]3CCC4=CC(=O)C=C[C@]4(C)[C@@]3(F)[C@@H](O)C[C@@]21C` [clobetasol-propionate] (10 µM): in assay [1], the morphology score is 0.00072. Also, the SARS-CoV-2 infection rate in assay [2] was 105% (inactive).
For `NCCC(=O)N[C@@H](Cc1c[nH]cn1)C(=O)O` [carnosine] (0.833333 µM), in that order: 0.0964 and 99% (inactive).
For `N#Cc1cc(F)cc(-c2nc(-c3ccc(F)cn3)no2)c1` (10 µM), in that order: 0.136 and 89% (inactive).
For `CCN(CC)CCCCNc1ncc2cc(-c3c(Cl)cccc3Cl)c(NC(=O)NC(C)(C)C)nc2n1` (0.833333 µM), in that order: 0.085 and 117% (inactive).
As for `O=C1c2ccccc2C(=O)C1c1ccc(Br)cc1` [bromindione] (10 µM), the morphology score in assay [1] was 0.204. Also, in assay [2], the SARS-CoV-2 infection rate was 93.5% (inactive).
For `Nc1nonc1/C(=N/O)Nc1ccc(F)c(Cl)c1` (10 µM), in that order: 0.043 and 112% (inactive).
For `O=C1C[C@@H]2OCC=C3CN4CC[C@]56c7ccccc7N1[C@H]5[C@H]2[C@H]3C[C@H]46` [strychnine] (10 µM) the same measures were 0.314 and 90% (inactive).
For `CCOCC(O)COc1ccc(NC(=O)CC[S+](C)C)cc1` (configuration not stated) [suplatast] (10 µM), in that order: 0.0407 and 102% (inactive).
Take `CCOc1nc2cccc(C(=O)O)c2n1Cc1ccc(-c2ccccc2-c2noc(=O)[nH]2)cc1` [azilsartan] (10 µM): the morphology score in assay [1] amounted to 0.0851. Besides, the SARS-CoV-2 infection rate in assay [2] is 109% (inactive).
For `Cc1ccc(S(=O)(=O)n2c(N)nc3ccccc32)cc1` (10 µM), in that order: -0.0202 and 108% (inactive).
For `Oc1cc(O)c2cc(O)c(-c3cc(O)c(O)c(O)c3)[o+]c2c1` [delphinidin] (10 µM) the same measures were 0.115 and 98.5% (inactive).
As for `CN(C[C@@H]1COCCO1)S(=O)(=O)Nc1ccc2ccc3ncc(-c4cnn(C)c4)cc3c(=O)c2c1` (0.833333 µM), the morphology score in assay [1] was 0.0936. The SARS-CoV-2 infection rate in assay [2] is 111% (inactive).
For `CCN[C@@H](C)Cc1cccc(C(F)(F)F)c1` [dexfenfluramine] (10 µM) the same measures were -0.224 and 112% (inactive).
`COC(=O)C1=C(C#N)NC(C)=C(C(=O)OC(C)C)C1c1cccc([N+](=O)[O-])c1` (configuration not stated) [nilvadipine] (10 µM): the morphology score in assay [1] is -0.0761. Besides, in assay [2], the SARS-CoV-2 infection rate is 106% (inactive).
On to `NCCc1c[nH]c2ccc(C(N)=O)cc12` [5-carboxamidotryptamine] (10 µM), for which the morphology score in assay [1] came to 0.0259. In assay [2], the SARS-CoV-2 infection rate was 103% (inactive).
For `COc1ccc(C2CC(c3ccccc3)=NN2c2ccc(S(N)(=O)=O)cc2)cc1` (configuration not stated) (10 µM) the same measures were 0.152 and 87% (inactive).
For the molecule `CC[C@@H](c1cccc(O)c1)[C@@H](C)CN(C)C` [Tapentadol (hydrochloride)] (10 µM), in assay [1], the morphology score is 0.0731. The SARS-CoV-2 infection rate in assay [2] was 108% (inactive).
For `COc1ccc(F)c(F)c1C(=O)c1cnc(NC2CCN(S(C)(=O)=O)CC2)nc1N` (10 µM) the same measures were -0.352 and 118% (inactive).
For `O=C(CCCCCN1C(=O)c2cccc3cccc(c23)C1=O)NO` [scriptaid] (10 µM) the same measures were -0.255 and 120% (inactive).
